Test results reported in the supplement of paper PMC10849652.
About 7,900 targets were measured; listed, in parts, are those with a hit and a random draw of the rest. About 0.6% of all pairs of compound and target were hits. Values without a mark were called inactive.

Tests used:
Assay in all cases: log2 fold change, soluble protein after heating vs DMSO (PISA); higher = thermal stabilisation; K562 cells, 10 uM, 30 min; active = over 0.2 and 3.5 SD of the protein, either way, in both replicates (recomputed)
IRAK-1-4 Inhibitor I = compound: C1COCCN1CCN2C3=CC=CC=C3N=C2NC(=O)C4=CC(=CC=C4)[N+](=O)[O-] [IRAK-1-4 Inhibitor I]
Procedure, shortened: (§1)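 K562 cells (2×10^6 cells/mL) were treated with 10 μM compound for 30 min, and aliquots were heated for 3 min over 48°C-58°C. Pooled aliquots were extracted in PBS with 0.5% NP-40 at 4°C, and the supernatant after 21,000xg for 90 min was measured by TMTpro 16plex LC-MS/MS with channel sums equalised. Reported thermal stability, relative to control samples and from duplicates, is a log2 fold change.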

ibrutinib = compound: C=CC(=O)N1CCC[C@@H](n2nc(-c3ccc(Oc4ccccc4)cc3)c3c(N)ncnc32)C1 [ibrutinib]
Procedure, shortened: as §1

[1] = compound: CC(=O)c1cnc2ccc(-c3cc(Cl)c(O)c(Cl)c3)nc2c1N[C@H]1CC[C@H](CN(C)C)CC1
Procedure, shortened: as §1

ralimetinib = compound: CC(C)(C)Cn1c(N)nc2ccc(-c3[nH]c(C(C)(C)C)nc3-c3ccc(F)cc3)nc21 [ralimetinib]
Procedure, shortened: as §1

[2] = compound: CC(C)(O)CC(=O)NCCn1ccc2ncnc(Nc3ccc(Oc4cccc(C(F)(F)F)c4)c(Cl)c3)c21
Procedure, shortened: as §1

[3] = compound: CC(C)C1=C2N=C(C=C(N2N=C1)NCC3=CC=CC=C3)NCCCCCCN
Procedure, shortened: as §1

[4] = compound: CC(C)C[C@@H](C=O)NC(=O)[C@H](CC(C)C)NC(=O)[C@H](CC(C)C)NC(=O)OCc1ccccc1
Procedure, shortened: as §1

pinometostat = compound: CC(C)N(C[C@H]1O[C@@H](n2cnc3c(N)ncnc32)[C@H](O)[C@@H]1O)[C@H]1C[C@@H](CCc2nc3cc(C(C)(C)C)ccc3[nH]2)C1 [pinometostat]
Procedure, shortened: as §1

[5] = compound: CC1=C(C(CC(=O)N1)C2=CC=C(C=C2)C(F)(F)F)C(=O)NC3=C(C=C4C(=C3)C=NN4)F
Procedure, shortened: as §1

[6] = compound: CC1=C(C2=C(C=C1)C(=O)C3=CC=CC=C3N2CCCN)C
Procedure, shortened: as §1

[7] = compound: CC1=C(C=C(C=C1)NC(=O)C2=CC(=CC=C2)C(C)(C)C#N)NC3=CC4=C(C=C3)N=CN(C4=O)C
Procedure, shortened: as §1

[8] = compound: CC1=C(C=C(C=C1)NC(=O)C2=CC(=CC=C2)N(C)C)NC(=O)C3=CC=C(C=C3)O
Procedure, shortened: as §1

[9] = compound: CC1=NC(=CC=C1)C2=C(N=C(N2)C(C)(C)C)C3=CC4=NC=CN=C4C=C3
Procedure, shortened: as §1

Nexturastat A = compound: CCCCN(Cc1ccc(C(=O)NO)cc1)C(=O)Nc1ccccc1 [Nexturastat A]
Procedure, shortened: as §1

[10] = compound: CCCc1cc(C)[nH]c(=O)c1CNC(=O)c1cc(-c2ccnc(N3CCN(C)CC3)c2)cc2c1cnn2C(C)C
Procedure, shortened: as §1

givinostat = compound: CCN(CC)Cc1ccc2cc(COC(=O)Nc3ccc(C(=O)NO)cc3)ccc2c1 [givinostat]
Procedure, shortened: as §1

barasertib = compound: CCN(CCCOc1ccc2c(Nc3cc(CC(=O)Nc4cccc(F)c4)[nH]n3)ncnc2c1)CCOP(=O)(O)O [barasertib]
Procedure, shortened: as §1

[11] = compound: CC1=CC=C(C=C1)SC2=C3C=C(SC3=CN=C2)C(=O)N
Procedure, shortened: as §1

vemurafenib = compound: CCCS(=O)(=O)Nc1ccc(F)c(C(=O)c2c[nH]c3ncc(-c4ccc(Cl)cc4)cc23)c1F [vemurafenib]
Procedure, shortened: as §1

[12] = compound: CCCS(=O)(=O)Nc1ccc(F)c(C(=O)c2c[nH]c3ncc(Cl)cc23)c1F
Procedure, shortened: as §1

UniProt Q9H4L5, sequence (Q9H4L5 whole entry, looked up): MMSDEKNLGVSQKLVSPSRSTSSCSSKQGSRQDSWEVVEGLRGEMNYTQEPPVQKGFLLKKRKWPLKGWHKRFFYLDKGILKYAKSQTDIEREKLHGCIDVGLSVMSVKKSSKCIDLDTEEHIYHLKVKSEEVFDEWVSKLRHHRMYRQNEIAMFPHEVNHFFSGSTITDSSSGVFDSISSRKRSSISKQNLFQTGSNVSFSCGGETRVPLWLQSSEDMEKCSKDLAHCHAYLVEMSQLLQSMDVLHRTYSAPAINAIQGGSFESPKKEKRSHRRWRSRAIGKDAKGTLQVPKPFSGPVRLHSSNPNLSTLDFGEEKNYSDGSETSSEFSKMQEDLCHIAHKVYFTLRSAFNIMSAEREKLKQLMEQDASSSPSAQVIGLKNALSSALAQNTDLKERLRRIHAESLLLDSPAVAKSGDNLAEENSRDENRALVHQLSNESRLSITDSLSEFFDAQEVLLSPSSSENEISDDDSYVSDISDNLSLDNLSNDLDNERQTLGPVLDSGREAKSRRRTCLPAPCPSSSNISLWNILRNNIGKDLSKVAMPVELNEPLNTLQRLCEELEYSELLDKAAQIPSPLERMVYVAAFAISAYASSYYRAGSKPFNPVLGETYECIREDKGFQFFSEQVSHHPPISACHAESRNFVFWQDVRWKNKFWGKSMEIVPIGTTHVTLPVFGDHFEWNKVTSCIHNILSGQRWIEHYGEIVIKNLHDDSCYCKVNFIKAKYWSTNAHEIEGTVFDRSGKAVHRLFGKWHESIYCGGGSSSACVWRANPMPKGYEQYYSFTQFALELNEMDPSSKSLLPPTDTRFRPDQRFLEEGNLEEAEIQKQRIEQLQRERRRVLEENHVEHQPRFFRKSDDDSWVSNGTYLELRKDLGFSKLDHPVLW
UniProt O60890, sequence (O60890 whole entry, looked up): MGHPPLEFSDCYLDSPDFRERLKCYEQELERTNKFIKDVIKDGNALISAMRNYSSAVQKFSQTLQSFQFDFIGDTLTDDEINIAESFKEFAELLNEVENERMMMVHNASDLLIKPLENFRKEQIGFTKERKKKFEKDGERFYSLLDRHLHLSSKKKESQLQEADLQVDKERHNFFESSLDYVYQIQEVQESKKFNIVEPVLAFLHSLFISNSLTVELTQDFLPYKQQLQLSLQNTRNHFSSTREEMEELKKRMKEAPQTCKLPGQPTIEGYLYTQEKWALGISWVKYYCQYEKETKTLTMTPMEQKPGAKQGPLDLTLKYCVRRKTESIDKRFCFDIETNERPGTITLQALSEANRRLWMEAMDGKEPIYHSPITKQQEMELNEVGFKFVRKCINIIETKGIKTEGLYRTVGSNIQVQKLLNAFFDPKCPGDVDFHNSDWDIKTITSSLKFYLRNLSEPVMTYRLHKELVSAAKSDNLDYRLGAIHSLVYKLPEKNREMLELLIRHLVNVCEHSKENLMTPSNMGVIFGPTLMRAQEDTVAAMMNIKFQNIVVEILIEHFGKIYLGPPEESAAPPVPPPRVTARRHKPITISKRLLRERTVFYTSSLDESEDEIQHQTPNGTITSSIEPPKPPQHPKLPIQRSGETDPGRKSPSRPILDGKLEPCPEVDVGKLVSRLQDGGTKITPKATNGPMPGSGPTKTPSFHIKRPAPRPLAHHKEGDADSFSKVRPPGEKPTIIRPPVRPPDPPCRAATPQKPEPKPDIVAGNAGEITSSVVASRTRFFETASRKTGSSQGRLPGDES
UniProt Q9H3L0, sequence (Q9H3L0 whole entry, looked up): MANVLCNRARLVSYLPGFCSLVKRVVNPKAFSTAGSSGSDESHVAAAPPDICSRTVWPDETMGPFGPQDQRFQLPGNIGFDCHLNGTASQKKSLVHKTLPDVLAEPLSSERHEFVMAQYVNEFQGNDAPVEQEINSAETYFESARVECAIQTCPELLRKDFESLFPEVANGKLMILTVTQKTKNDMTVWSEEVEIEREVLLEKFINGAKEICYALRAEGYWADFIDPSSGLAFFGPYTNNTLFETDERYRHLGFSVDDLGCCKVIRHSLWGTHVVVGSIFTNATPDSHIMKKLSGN
NA, A0A494C071, sequence (A0A494C071 whole entry, looked up): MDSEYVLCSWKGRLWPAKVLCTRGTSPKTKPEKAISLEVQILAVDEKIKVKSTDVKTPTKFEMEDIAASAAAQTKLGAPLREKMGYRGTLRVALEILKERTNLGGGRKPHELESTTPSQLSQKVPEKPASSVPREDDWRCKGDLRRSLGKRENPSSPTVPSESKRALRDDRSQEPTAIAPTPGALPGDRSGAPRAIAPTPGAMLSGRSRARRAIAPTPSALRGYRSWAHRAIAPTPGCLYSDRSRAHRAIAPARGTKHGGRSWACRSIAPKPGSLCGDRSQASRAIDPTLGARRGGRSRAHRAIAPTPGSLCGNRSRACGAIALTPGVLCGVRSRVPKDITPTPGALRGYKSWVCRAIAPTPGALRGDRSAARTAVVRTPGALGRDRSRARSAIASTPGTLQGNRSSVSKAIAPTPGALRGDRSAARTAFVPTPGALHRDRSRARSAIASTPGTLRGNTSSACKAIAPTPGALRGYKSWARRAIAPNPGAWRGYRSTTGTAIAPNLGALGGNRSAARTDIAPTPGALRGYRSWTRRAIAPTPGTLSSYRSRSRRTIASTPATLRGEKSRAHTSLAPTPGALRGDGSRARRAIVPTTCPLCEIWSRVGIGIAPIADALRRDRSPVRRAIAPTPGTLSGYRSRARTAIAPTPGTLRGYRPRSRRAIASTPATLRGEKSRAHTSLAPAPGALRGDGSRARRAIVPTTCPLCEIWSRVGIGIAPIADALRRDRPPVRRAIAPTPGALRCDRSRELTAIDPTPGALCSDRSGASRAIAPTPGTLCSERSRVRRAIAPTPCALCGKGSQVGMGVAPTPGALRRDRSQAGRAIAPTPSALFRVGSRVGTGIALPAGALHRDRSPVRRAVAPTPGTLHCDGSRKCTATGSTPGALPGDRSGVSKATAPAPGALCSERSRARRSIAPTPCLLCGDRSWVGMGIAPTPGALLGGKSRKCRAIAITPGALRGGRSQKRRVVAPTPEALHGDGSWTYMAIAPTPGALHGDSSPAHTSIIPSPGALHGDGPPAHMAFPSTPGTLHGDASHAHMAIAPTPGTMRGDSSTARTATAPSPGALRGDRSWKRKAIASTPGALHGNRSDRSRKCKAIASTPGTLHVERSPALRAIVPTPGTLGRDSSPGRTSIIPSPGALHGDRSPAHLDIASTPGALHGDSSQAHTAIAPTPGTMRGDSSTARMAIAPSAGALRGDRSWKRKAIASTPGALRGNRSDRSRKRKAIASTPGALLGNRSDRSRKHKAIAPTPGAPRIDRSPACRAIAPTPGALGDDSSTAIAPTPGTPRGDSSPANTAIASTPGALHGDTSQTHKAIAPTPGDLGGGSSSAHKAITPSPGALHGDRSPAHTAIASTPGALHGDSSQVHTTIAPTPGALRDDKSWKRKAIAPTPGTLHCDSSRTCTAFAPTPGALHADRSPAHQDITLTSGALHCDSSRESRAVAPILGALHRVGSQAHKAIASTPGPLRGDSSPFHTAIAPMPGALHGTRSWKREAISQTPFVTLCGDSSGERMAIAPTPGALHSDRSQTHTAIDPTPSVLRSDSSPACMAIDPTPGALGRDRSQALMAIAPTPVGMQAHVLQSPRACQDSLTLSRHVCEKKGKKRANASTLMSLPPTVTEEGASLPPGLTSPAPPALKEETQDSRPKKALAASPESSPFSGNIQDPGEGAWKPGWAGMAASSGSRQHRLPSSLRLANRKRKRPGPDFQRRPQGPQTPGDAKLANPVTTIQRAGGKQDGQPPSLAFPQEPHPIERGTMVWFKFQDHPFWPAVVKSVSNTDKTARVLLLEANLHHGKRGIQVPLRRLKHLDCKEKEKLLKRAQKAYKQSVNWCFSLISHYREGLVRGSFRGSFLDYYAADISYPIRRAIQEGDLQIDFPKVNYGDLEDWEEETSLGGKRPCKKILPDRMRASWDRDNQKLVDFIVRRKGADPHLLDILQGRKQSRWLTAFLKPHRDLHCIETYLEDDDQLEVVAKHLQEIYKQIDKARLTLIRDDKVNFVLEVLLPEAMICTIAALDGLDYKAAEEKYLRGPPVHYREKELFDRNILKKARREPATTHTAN
UniProt Q99549, sequence (Q99549 whole entry, looked up): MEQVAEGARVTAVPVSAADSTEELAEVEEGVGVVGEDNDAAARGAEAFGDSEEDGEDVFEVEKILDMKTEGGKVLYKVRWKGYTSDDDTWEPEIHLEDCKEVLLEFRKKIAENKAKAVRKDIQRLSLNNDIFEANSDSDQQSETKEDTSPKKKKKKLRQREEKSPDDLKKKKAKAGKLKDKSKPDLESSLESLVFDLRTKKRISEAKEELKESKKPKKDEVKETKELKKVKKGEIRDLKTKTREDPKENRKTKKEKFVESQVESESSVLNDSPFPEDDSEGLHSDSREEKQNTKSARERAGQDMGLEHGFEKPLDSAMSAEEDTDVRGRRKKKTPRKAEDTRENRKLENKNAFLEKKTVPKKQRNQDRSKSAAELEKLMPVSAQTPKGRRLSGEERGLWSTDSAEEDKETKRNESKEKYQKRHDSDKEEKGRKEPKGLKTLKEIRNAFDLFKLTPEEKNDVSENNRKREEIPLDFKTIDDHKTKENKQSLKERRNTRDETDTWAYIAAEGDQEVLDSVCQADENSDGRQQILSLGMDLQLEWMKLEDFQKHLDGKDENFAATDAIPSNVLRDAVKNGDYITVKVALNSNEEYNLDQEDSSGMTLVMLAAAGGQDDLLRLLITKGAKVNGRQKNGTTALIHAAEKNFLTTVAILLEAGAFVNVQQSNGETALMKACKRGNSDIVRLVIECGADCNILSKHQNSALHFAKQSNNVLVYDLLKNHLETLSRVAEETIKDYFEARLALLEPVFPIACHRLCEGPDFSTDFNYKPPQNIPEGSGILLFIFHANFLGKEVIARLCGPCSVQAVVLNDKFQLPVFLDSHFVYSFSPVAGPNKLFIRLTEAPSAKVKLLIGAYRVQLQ
UniProt B2RBV5, sequence (B2RBV5 whole entry, looked up): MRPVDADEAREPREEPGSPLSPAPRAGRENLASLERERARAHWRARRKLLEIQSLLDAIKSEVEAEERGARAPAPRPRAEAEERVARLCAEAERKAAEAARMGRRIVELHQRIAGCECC

Row | Target | log2 fold change (IRAK-1-4 Inhibitor I) | log2 fold change (ibrutinib) | log2 fold change [1] | log2 fold change (ralimetinib) | log2 fold change [2] | log2 fold change [3] | log2 fold change [4] | log2 fold change (pinometostat) | log2 fold change [5] | log2 fold change [6] | log2 fold change [7] | log2 fold change [8] | log2 fold change [9] | log2 fold change (Nexturastat A) | log2 fold change [10] | log2 fold change (givinostat) | log2 fold change (barasertib) | log2 fold change [11] | log2 fold change (vemurafenib) | log2 fold change [12]
1 | OPHN1 (UniProt O60890) | -0.086 | -0.145 | -0.021 | -0.033 | -0.146 | 0.12 | -0.042 | -0.062 | -0.034 | 0.069 | -0.146 | -0.029 | 0.218 | -0.12 | -0.018 | 0.049 | -0.037 | – | – | –
2 | NOLC1 isoform 2 (UniProt Q14978) | -0.057 | -0.089 | -0.305 (active) | 0.041 | 0.021 | -0.015 | -0.086 | -0.011 | -0.023 | -1.4 (active) | -0.074 | -0.004 | -0.051 | 0.018 | 0.104 | 0.143 | -0.033 | -0.082 | -0.088 | -0.032
3 | NPEPPS (UniProt P55786) | 0.039 | 0 | -0.013 | 0.021 | -0.117 | 0.254 (active) | -0.035 | -0.026 | -0.01 | 0.045 | 0.079 | -0.012 | 0.018 | -0.017 | 0.009 | -0.02 | 0.008 | -0.004 | -0.022 | 0.003
4 | MRPS17 (UniProt Q9Y2R5) | -0.192 | 0.06 | -0.029 | 0.032 | -0.054 | 0.014 | 0.025 | -0.027 | -0.049 | -0.2 | 0.055 | -0.095 | 0.008 | 0.085 | 0.095 | -0.103 | 0.01 | -0.014 | 0.084 | 0.031
5 | NECTIN2 isoform 2 (UniProt Q92692) | -0.018 | 0.047 | 0.03 | 0.081 | 0.1 | 0.059 | 0.008 | -0.008 | 0 | – | -0.037 | 0.011 | -0.104 | 0.17 | -0.028 | 0.054 | 0.005 | – | 0.033 | –
6 | MLST8 (UniProt Q9BVC4) | 0.002 | -0.048 | 0.099 | – | -0.049 | -0.136 | – | -0.093 | 0.02 | 0.037 | 0.118 | – | -0.079 | 0.001 | -0.035 | -0.058 | 0.038 | 0.094 | 0.009 | 0.031
7 | ORC5 (UniProt O43913) | 0.024 | -0.014 | -0.306 | 0.015 | – | -0.134 | 0.005 | 0.128 | -0.005 | 0.08 | -0.193 | -0.089 | -0.038 | – | 0.058 | -0.009 | 0.025 | 0 | 0.058 | 0.058
8 | MMADHC (UniProt Q9H3L0) | 0.014 | -0.056 | -0.011 | 0.073 | – | 0.039 | 0.076 | 0.182 | -0.118 | -0.137 | – | 0.001 | -0.078 | – | 0.108 | 0.04 | 0.029 | -0.078 | 0.067 | -0.057
9 | OVCA2 (UniProt Q8WZ82) | -0.087 | 0.023 | -0.019 | -0.1 | – | – | 0.095 | 0.021 | 0.044 | – | – | -0.132 | 0.086 | – | -0.305 | – | 0.06 | 0.013 | – | -0.048
10 | MPHOSPH8 isoform 2 (UniProt Q99549) | -0.149 | – | 0.026 | 0.271 | -0.06 | – | 0.035 | -0.027 | – | -0.84 (active) | -0.159 | 0.179 | -0.022 | -0.013 | -0.002 | – | – | -0.159 | -0.02 | -0.1
11 | NIPSNAP2 (UniProt C9J7B1) | – | 0.052 | -0.389 | – | – | – | – | – | – | – | 0.067 | – | – | – | -0.182 | – | 0.01 | – | – | –
12 | NA (UniProt J3KR12) | -0.191 | -0.159 | – | 0.011 | -0.1 | – | 0.017 | 0.053 | 0.046 | – | – | 0.018 | 0.073 | -0.283 | -0.046 | – | 0 | – | – | –
13 | MYH16 (UniProt Q9H6N6) | -0.177 | -0.02 | 0.045 | – | – | 0.026 | – | -0.019 | -0.024 | 0.805 (active) | 0.484 | – | 0.724 (active) | – | 0.12 | -0.072 | -0.069 | 0.143 | 0.155 | 0.216
14 | MITF (UniProt O75030) | 0.166 | – | -0.212 | – | – | -0.581 (active) | – | 0.074 | 0.158 | – | 0.005 | – | 0.107 | – | -0.281 | -0.002 | – | – | 0.016 | –
15 | NA (UniProt B2RBV5) | – | 0.069 | – | – | -0.037 | – | – | – | -0.314 | – | -0.022 | – | – | 0.292 | 0.021 | – | 0.002 | -0.245 | – | 0.005
16 | NA, A0A494C071 | -0.011 | -0.1 | -0.038 | – | 0.03 | – | – | -0.034 | 0.013 | -0.141 | – | – | 0.011 | -0.081 | -0.159 | – | 0.043 | – | -0.142 | –
17 | NDUFA7 (UniProt M0R0N0) | – | -0.109 | – | – | – | -0.136 | – | – | – | – | -0.011 | – | – | – | – | 0.104 | 0.052 | – | -0.195 | –
18 | MXRA7 isoform 3 (UniProt P84157) | – | – | – | -0.031 | – | – | 0.151 | – | – | – | – | 0.178 | – | – | – | – | – | -0.174 | – | 0.193
19 | MRM2 (UniProt Q9UI43) | – | – | -0.119 | – | – | -0.075 | – | – | 0.057 | 0.104 | – | – | – | – | – | 0.001 | – | 0.046 | 0.047 | -0.078
20 | NOLC1 isoform 3 (UniProt Q14978) | – | – | – | – | – | 0.151 | – | – | – | – | – | – | – | – | – | -0.02 | – | – | – | –
21 | NCBP2AS2 (UniProt Q69YL0) | – | 0.07 | 0.21 | -0.01 | – | -0.869 (active) | 0.026 | – | 0.089 | -0.008 | 0.069 | 0.017 | – | – | -0.096 | -0.146 | 0.072 | 0.162 | -0.039 | 0.037
22 | OSBPL3 (UniProt Q9H4L5) | -0.083 | – | -0.277 | 0.309 | 0.252 | 0.506 | 0.206 | 0.204 | -0.165 | -0.069 | 0.35 | 0.04 | -0.062 | 0.471 | – | -0.204 | – | 0.006 | -0.267 | -0.09
